Reference: ChEMBL document CHEMBL4513216, “Probing the Open Global Health Chemical Diversity Library for Multistage-Active Starting Points for Next-Generation Antimalarials” (ACS Infect Dis, 2020)
Among all 68,000 compounds or so, about 2,700 (4%) showed an effect of 50% or more. The entries come from a sample that favours strong results as a whole.

These compounds were tested on Plasmodium berghei (assay: Screen against P. berghei liver stage (PbLuc), transformed with Luciferase, at 2uM). Conditions: tested at 2 uM.
Type: functional, HepG2

**Q.** For `CN1CCN(CCc2ncnn2-c2ccc3c(c2)OCO3)CC1`, which INHIBITION is on record?
**A.** Its INHIBITION is 65.76%.

**Q.** `CN(CCCOc1ccccc1Cl)C(=O)CN1CCNC1=O` was tested. Which INHIBITION did it give?
**A.** Its INHIBITION is -9.33%.

**Q.** Which INHIBITION does the source give for `CC(C)CC(CCO)CNC(=O)N1CC(C)(C)C1(C)C` (configuration not stated) here?
**A.** Its INHIBITION is -6.69%.

**Q.** Which INHIBITION does the source give for `O=C(NCCc1ccccc1Cl)NCC1(O)CCSC1` (configuration not stated) here?
**A.** The INHIBITION was -41.73%.

**Q.** For `Cc1cccc(C)c1OC1CN(C(=O)C2CCN(C(=O)N(C)C)CC2)C1`, which INHIBITION is on record?
**A.** Its INHIBITION is 24.23%.

**Q.** For `CCOCC(O)CN1CCN(C(=O)c2ccncc2)CC1` (configuration not stated), which INHIBITION is on record?
**A.** Its INHIBITION is 69.01%.

**Q.** Which INHIBITION does the source give for `NC(=O)c1sc2ccccc2c1C1CCN(S(=O)(=O)N2CCOCC2)C1` (configuration not stated) here?
**A.** The INHIBITION was -18.15%.

**Q.** How did the INHIBITION turn out when `CC(C)C(C#N)N1CCN(Cc2nccn2CC(F)(F)F)CC1` (configuration not stated) was run?
**A.** The INHIBITION was -16.4%.

**Q.** `COCCN1C[C@@H]2CC[C@H]1CN(CC(=O)Nc1ccn(C)n1)C2` was tested. Which INHIBITION did it give?
**A.** Its INHIBITION is 5.28%.

**Q.** Which INHIBITION does the source give for `CCN(C)C[C@@H]1CN(Cc2cccc(Cl)c2)C[C@@H]1CO` here?
**A.** The INHIBITION was 38.97%.

**Q.** Which INHIBITION does the source give for `Cc1nc(CN2CCOCC23CCN(c2ccc(C#N)cc2)CC3)cs1` here?
**A.** Its INHIBITION is -30.38%.

**Q.** With `Cc1csc(C2CCCN(C(=O)c3c[nH]c(C)n3)C2)n1` (configuration not stated) as the compound, how does the INHIBITION read?
**A.** Its INHIBITION is -92.68%.

**Q.** How did the INHIBITION turn out when `O=C(c1ccsc1)N1CCN2C[C@H](OCc3ccccn3)C[C@H]2C1` was run?
**A.** Its INHIBITION is 53.08%.

**Q.** `Cc1nc(C2CCCN2C(=O)Cc2cccc(F)c2)nc(O)c1C` (configuration not stated) was tested. Which INHIBITION did it give?
**A.** The INHIBITION was 27.81%.

**Q.** With `CN(C)C(=O)CN1C[C@H]2CC[C@@H](C1)N(Cc1c(Cl)cncc1Cl)C2` as the compound, how does the INHIBITION read?
**A.** The INHIBITION was 69.67%.

**Q.** With `O=C(CC1CCN(c2cccnn2)CC1)NC1CCOCC1` as the compound, how does the INHIBITION read?
**A.** The INHIBITION was -36.08%.

**Q.** With `Cn1nccc1CCC(=O)N1CCC(c2cnccn2)CC1` as the compound, how does the INHIBITION read?
**A.** The INHIBITION was -14.13%.

**Q.** For `CC(=O)N1CCC(Cc2ccc(-c3ccnn3C)nc2)CC1`, which INHIBITION is on record?
**A.** Its INHIBITION is 35.19%.

**Q.** For `CS(=O)(=O)c1nccn1Cc1ccc(F)cc1Cl`, which INHIBITION is on record?
**A.** The INHIBITION was 29.43%.

**Q.** How did the INHIBITION turn out when `CN(C)C(=O)CN1CC[C@H]2CN(S(C)(=O)=O)C[C@@H]2C1=O` was run?
**A.** The INHIBITION was 21.06%.

**Q.** Which INHIBITION does the source give for `COCC1(CNC(=O)[C@@]23CNC[C@@H]2CN(C2CCCC2)C3)CC1` here?
**A.** The INHIBITION was 83.98%.

**Q.** Which INHIBITION does the source give for `CC(=O)N[C@@H]1CN(C(=O)CC2CCOCC2)C[C@H]1O` here?
**A.** The INHIBITION was -4.48%.

**Q.** Which INHIBITION does the source give for `Cc1cc(C(F)(F)F)nc(CNC(=O)C2CCCCCN2C)n1` (configuration not stated) here?
**A.** The INHIBITION was 20.77%.

**Q.** For `O=c1ccc(-n2ccnc2)nn1CCNS(=O)(=O)c1ccc(Cl)s1`, which INHIBITION is on record?
**A.** Its INHIBITION is -54.51%.

**Q.** With `CN(Cc1ccoc1)C(=O)CN1C(=O)OC(C)(C)C1=O` as the compound, how does the INHIBITION read?
**A.** Its INHIBITION is 0.85%.

**Q.** How did the INHIBITION turn out when `COc1c(C)cnc(CNC(=O)CCOCC(C)C)c1C` was run?
**A.** The INHIBITION was 5.17%.

**Q.** How did the INHIBITION turn out when `COc1cccc(-n2nnc(C(=O)N3CCCCCC3)c2C)c1` was run?
**A.** The INHIBITION was 30.05%.
